This is part of a sample that, as a whole, favours compounds with a hit. Of some 79,000 tested, about 15% had one in any assay. Active and inactive are the calls of the source. No stated cut-off is given here; in the data, active means growth inhibition above about 70%; inactive means the rest.
Key:
[1] = NCI Yeast Anticancer Drug Screen. Data for the rad50 strain (AID 155);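 further: 0% = growth of vehicle-only cultures of the same strain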; details: S. cerevisiae rad50 strain growth inhibition; at 50.0 µM; active compounds read high
In short: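 Growth of the mutant yeast was measured after compound exposure and referenced to vehicle-treated cultures.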

[2] = NCI Yeast Anticancer Drug Screen. Data for the mec2-1 strain (AID 157); details: S. cerevisiae mec2-1 strain, at 50.0 µM, active compounds read high
In short: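 Test agents were screened against the mec2-1 yeast strain, with defined DNA repair or cell cycle alteration. Growth was scored as inhibition against vehicle-only controls.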

[3] = NCI Yeast Anticancer Drug Screen. Data for the sgs1 mgt1 strain (AID 161);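 further: 0% = growth of cultures given vehicle only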; details: S. cerevisiae sgs1 mgt1 strain, at 50.0 µM, active compounds read high
In short: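 Mutant yeast exposed to compound; growth scored against vehicle-only wells.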

[4] = NCI Yeast Anticancer Drug Screen. Data for the cln2 rad14 strain (AID 165);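 further: 0% = growth equal to vehicle treated cultures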; details: S. cerevisiae cln2 rad14 strain, at 50.0 µM, active compounds read high
In short: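 Growth of compound-exposed yeast (cln2 rad14 genotype) measured and expressed as inhibition relative to vehicle.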

[5] = NCI Yeast Anticancer Drug Screen. Data for the bub3 strain (AID 167); details: S. cerevisiae bub3 mutant strain, at 50.0 µM, active compounds read high
In short: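 Whole-cell yeast assay. The mutant strain was incubated with compounds, and growth inhibition was determined by comparison with vehicle-treated cells.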

[6] = NCI Yeast Anticancer Drug Screen. Data for the mlh1 rad18 strain (AID 175); details: S. cerevisiae mlh1 rad18 strain growth inhibition; at 50.0 µM; active compounds read high
In short: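 In this whole-cell yeast screen, a strain with altered DNA damage repair is challenged with compound, and its growth is measured against matched vehicle-treated controls.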

Measured: growth inhibition

CCOC(=O)C1=C(C)NC(=O)NC1c1cccc(OC)c1O (stereo unspecified)
inactive: [1] 11% | [2] 0.15% | [3] 16.7% | [4] 9.7% | [5] 30.8% | [6] 18.1%

O=C(Nc1ccccc1)C1C2C=CC(C2)C1C(=O)Nc1ccccc1 (stereo unspecified)
inactive: [1] 0.2% | [2] 27.9% | [3] 5.05% | [4] -11.7% | [5] 21.4% | [6] -8.25%

C#CC(C)(C)OCC(O)CCl (stereo unspecified)
inactive: [1] 1.85% | [2] 5.65% | [3] 1.65% | [4] -28.8% | [5] -15.4% | [6] 2.45%

CCOC(=O)/C(O)=C\c1cc(Br)c(OC)cc1[N+](=O)[O-]
inactive: [1] 54.6% | [2] 49.7% | [3] 58.4% | [4] 9.6% | [5] 30.8% | [6] 64%

COc1ccc2c3c(ccc2c1)C1C(=O)OC(=O)C1CC3 (stereo unspecified)
inactive: [1] -2.6% | [2] 8.6% | [3] 6.5% | [4] -36.6% | [5] -5.95% | [6] 11.2%

CCCCCOP(=O)(OCCCCC)C(c1ccccc1)c1ccccc1
inactive: [1] 1% | [2] -44.9% | [3] -4.15% | [4] -33.4% | [5] 9.5% | [6] -11.9%

CN(C)C1=Nc2ccccc2C(=S)N2CSCC12 (stereo unspecified)
inactive: [1] -29% | [2] -37.1% | [3] -16.9% | [4] -12.2% | [5] -63.8% | [6] -20.3%

CC12CCC(NC(=O)C3CCCN3C(=O)OCc3ccccc3)CC1CCC1C2CCC2(C)C(NC(=O)C3CCCN3C(=O)OCc3ccccc3)CCC12 (stereo unspecified)
inactive: [1] -4.3% | [2] 4.15% | [3] -19.4% | [4] -46% | [5] -5.35% | [6] -3.2%

C/C=N\C(N)=S
inactive: [1] 1.45% | [2] -1.3% | [3] 4.8% | [4] 9.05% | [5] 9.8% | [6] 1%

CC(C)CCNc1nc(N)[nH]c(=O)c1NC=O
inactive: [1] -16.7% | [2] 16.1% | [3] -0.55% | [4] 7.5% | [5] 2.7% | [6] -56.6%

CC1OC1C(=O)C1(O)C(C)C(O)C23OC2(C(O)c2c(O)cccc2C3=O)C1O (stereo unspecified)
inactive: [1] 6.75% | [2] -21.8% | [3] 8.65% | [4] -1.1% | [5] -0.7% | [6] 10.3%

N#CCN1C(=O)c2ccccc2C1=O
inactive: [1] 6% | [2] -2.85% | [3] 1.45% | [4] 2.15% | [5] 3.15% | [6] -15.8%

CN(C)c1ccc(/C=C(\NC(=O)c2ccccc2)C(=O)NC(CC(=O)O)C(=O)O)cc1 (stereo unspecified)
inactive: [1] 10.2% | [2] 1.45% | [3] 17.9% | [4] 7% | [5] -0.25% | [6] -0.55%

CCCCCCCOCC(=O)O
inactive: [1] 10% | [2] -5.8% | [3] 3.6% | [4] -30.2% | [5] 1.25% | [6] 17.6%

CN(C)c1c(F)c(F)c(N=Nc2ccccc2)c(F)c1F
inactive: [1] 0.75% | [2] -2.6% | [3] 1.15% | [4] -3.15% | [5] 16.8% | [6] -12.1%

Nc1ccc(/C=C\C(=O)c2ccccc2)cc1
inactive: [1] 16.4% | [2] 1.05% | [3] 12.1% | [4] 12.6% | [5] 4.25% | [6] 17.4%

CC(C)(C)OC(=O)Cc1ccc([N+](=O)[O-])cc1
inactive: [1] 2% | [2] -19.6% | [3] -10.7% | [4] -5.85% | [5] -3.05% | [6] -17.7%

CCCCNc1nc2c(=O)n(C)c(=O)n(C)c2s1
inactive: [1] -6.3% | [2] -0.6% | [3] -3.1% | [4] -17.4% | [5] -5.9% | [6] 9.75%

c1cc2c3c(cccc3c1)-c1nc3ccccc3nc1-2
inactive: [1] -5.1% | [2] -21.4% | [3] -5.2% | [4] 4.05% | [5] 0.2% | [6] 19.8%

O=C[c-]1[c-][c-][c-][c-]1.[Fe+2].[c-]1[c-][c-][cH-][c-]1
inactive: [1] 44% | [2] 58.5% | [3] 57.8% | [4] 49% | [5] 51.6% | [6] 14%

CC(=O)Nc1ccc(N=C/C=C/c2ccccc2)cc1
inactive: [1] -24.6% | [2] -56.5% | [3] 5.9% | [4] 2.05% | [5] -44.5% | [6] 2.05%

COc1ccc(NC(=O)C(=O)Cc2nc3ccc(C(=O)c4ccccc4)cc3[nH]c2=O)c([N+](=O)[O-])c1
inactive: [1] 36% | [2] 2.65% | [3] 12.7% | [4] 19.1% | [5] 11.8% | [6] 22.6%

Cc1ccc(S(=O)(=O)NNS(=O)(=O)c2ccc(C)cc2)cc1
inactive: [1] 5% | [2] 9.6% | [3] 26.9% | [4] -5.95% | [5] 12.7% | [6] 17.2%

Nc1ncc2ncn(CCO)c2n1
inactive: [1] -22.1% | [2] -15.4% | [3] 23.1% | [4] 1.95% | [5] -6.85% | [6] 3.7%

CCCCC/C(=C\c1ccccc1)C1OCC(COC(C)=O)O1 (stereo unspecified)
inactive: [1] -37.6% | [2] -5.8% | [3] -2.25% | [4] -30.2% | [5] 40.8% | [6] -2.6%

Cc1ccc(NC(=O)Oc2ccc(Br)cc2)c([N+](=O)[O-])c1
inactive: [1] 20.4% | [2] 16.9% | [3] 16.3% | [4] 16.3% | [5] 11.3% | [6] 13.8%

CC(=O)Oc1cccc(OC(C)=O)c1
inactive: [1] 41.8% | [2] 38.9% | [3] 25.2% | [4] 12.1% | [5] 6.8% | [6] 34.9%

O=C1C(N=Nc2ccc(Br)cc2)Sc2nc3ccccc3n21 (stereo unspecified)
inactive: [1] 8.2% | [2] -12.4% | [3] 6.45% | [4] -27.4% | [5] 17.1% | [6] 10.3%

Cn1cc([N+](=O)[O-])cc1C(=O)Nc1cc(C(=O)Nc2ccc(S(=O)(=O)O)c3cc(S(=O)(=O)O)ccc23)n(C)c1
inactive: [1] 2.4% | [2] 21.4% | [3] 14.3% | [4] 17.4% | [5] 20.4% | [6] 11.7%

CC(C)NC(=O)OCCN=c1c2ccccc2ccc2ccccc12
inactive: [1] 53.3% | [2] 49.8% | [3] 65.9% | [4] 22.7% | [5] 60.1% | [6] 38.9%

C=Cc1cc2c(cc1O)CC[C@@H]1[C@@H]2CC[C@]2(C)[C@@H](O)CC[C@@H]12
inactive: [1] 17.4% | [2] 17.4% | [3] 36.8% | [4] 29.7% | [5] 22.9% | [6] 36.1%

CCC(C#N)N(Cc1cccc(CN(C(C)=O)C(C#N)CC)c1)C(C)=O (stereo unspecified)
inactive: [1] -5.9% | [2] -11.7% | [3] -4.15% | [4] -29.9% | [5] -25.7% | [6] -43.9%

CCN(CC)CCCNc1ccc([N+](=O)[O-])c2nc3ccccc3c(N)c12
inactive: [1] 21.4% | [2] -0.2% | [3] 15.8% | [4] 32.9% | [5] -17.1% | [6] 63.8%

COc1ccc(-c2cc(=O)c3cccc(CC(=O)O)c3o2)cc1OC
active: [1] 99.2% | [2] 99.2% | [3] 97.5% | [4] 98.8% | [5] 99.3% | [6] 99.2%

COC(=O)C(Cc1ccccc1)NC(=O)Cn1ccnc1[N+](=O)[O-] (stereo unspecified)
inactive: [1] 9.65% | [2] -19.6% | [3] 15.2% | [4] 7.7% | [5] -16% | [6] -3.3%

Cc1cc(-c2ccccc2)nc(Nc2nc3ccccc3o2)n1
inactive: [1] 9.2% | [2] 1.1% | [3] 10.6% | [4] 6.35% | [5] -9.45% | [6] -2.3%

Cc1ccc(P(=S)(c2ccc(C)c3ccccc23)c2ccc(C)c3ccccc23)c2ccccc12
inactive: [1] -8.1% | [2] -6.3% | [3] -3.4% | [4] -8.7% | [5] 0.1% | [6] -4.9%

Cc1c(F)c(N)c2c(=O)cc(-c3ccc(N)c(F)c3)oc2c1F
inactive: [1] 32.8% | [2] 16.1% | [3] 30.1% | [4] 21.3% | [5] 22.9% | [6] 1.2%

NC(Cc1cccs1)C(=O)O (stereo unspecified)
inactive: [1] -31.9% | [2] -21.9% | [3] -27.6% | [4] -43% | [5] -2.5% | [6] -37.1%

CCO/C=N\C1=C(C#N)SC2=N/C(=C\c3ccco3)C(=O)N21
inactive: [1] 6.1% | [2] -19.2% | [3] -7.4% | [4] 5.65% | [5] 0.45% | [6] -17.3%

Nc1nc(N)c(N=Nc2ccc(Cl)cc2Cl)c(=O)[nH]1
inactive: [1] 18.6% | [2] -2.6% | [3] -6.45% | [4] 15.6% | [5] 14.8% | [6] 2.75%
